Source: PubChem BioAssay (NCATS)
Results filed as inconclusive are left out. A number with no mark means an inactive call. The source made the active and inactive calls. Calls follow the shape of the dose curve; as a rule, active = well fitted cell-killing curve with a large enough effect; inconclusive = small, poorly fitted or top-dose-only effect, or effect the other way; inactive = no such curve, though single readings can be large or run the other way.

Experiment: Viability qHTS for spleen associated tyrosine kinase inhibitor (SYKi) drug resistant MV4-11 cells (AID 1963824); also: nearly all actives have a fitted effect of over 35% in size
Conditions: SYKi-resistant MV4-11 viability, CellTiter-Glo, 72 h; series mostly up to 45 µM
Method in brief: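 SYK-inhibitor-resistant MV4-11 AML cells were seeded at 500 per well onto compound and cultured 72 hours (37 °C, 5% CO2). CellTiter-Glo was then added, and after 10 min at room temperature, luminescence gave viability.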
Potency is read from the fitted curve at half-maximal effect.

SMILES | Potency | viability, % of control
CC1(CO)CC(O)[C@]2(C(=O)O)CCC34CC3(C=CC3[C@]5(C)C(CC[C@]34C)C(C)(CO)[C@@H](O)[C@H](O)[C@@H]5O)C2C1 (stereo not given in full) | 11.2 µM (active) | 
Cn1cnc(-c2nccc3c(=O)[nH]c(OCCCC(F)(F)F)nc23)c1 | 9.2 µM (active) | 
N#Cc1ccc2c(c1)CCN(CCC1CCC(NC(=O)c3ccnc4ccccc34)CC1)C2 (stereo not given) | 10.3 µM (active) | 
CCOc1nc2cccc(C(=O)OCc3oc(=O)oc3C)c2n1Cc1ccc(-c2ccccc2-c2noc(O)n2)cc1 | inactive | 
CN1CCC(NC(=O)c2cc(-c3c(O)cc(O)cc3Oc3ccc([N+](=O)[O-])cc3)on2)CC1 | 0.103 µM (active) | 
C[C@@]1(O)[C@H](O)[C@@H](CO)O[C@H]1n1ccc(N)nc1=O | 13 µM (active) | 
O=S(=O)(/N=C/c1c(O)ccc2ccccc12)c1cccs1 | inactive | 
CC1=C2CC3OC3(C)CCC3OC3(C)CC2OC1=O (stereo not given) | 3.66 µM (active) | 
COc1cc(Nc2nc3c(s2)CCCC3c2ccccc2)ccc1-n1cnc(C)c1 (stereo not given) |  | 109% [at 9.25 µM]
CCNC(=O)Nc1ccc(Oc2ncnc(N)c2/C=N/OC)cc1Cl | 18.6 µM (active) | 
CN(C)CC1CCn2cc(c3ccccc32)C2=C(C(=O)NC2=O)c2cn(c3ccccc23)CCO1 (stereo not given) | 0.411 µM (active) | 
CC(C)=CCc1c(O)cc2oc3cc(C)cc(O)c3c2c1C | 23.1 µM (active) | 
C[C@@H]1O[C@@H](O[C@H]2[C@H](OC(=O)[C@]34CCC(C)(C)C[C@H]3C3=CCC5[C@@]6(C)C[C@H](O)[C@H](O[C@@H]7O[C@H](CO)[C@@H](O)[C@H](O)[C@H]7O)[C@](CO)(C(=O)O)C6CC[C@@]5(C)[C@]3(C)C[C@H]4O)OC[C@H](O)[C@@H]2O)[C@H](O)[C@H](O)[C@H]1O[C@@H]1OC[C@@H](O)[C@H](O[C@@H]2OC[C@](O)(CO)[C@H]2O)[C@H]1O (stereo not given in full) | 0.776 µM (active) | 
C=C1C[C@@H]2CC[C@@]34C[C@H]5O[C@H]6[C@@H](O3)[C@H]3O[C@H](CC[C@@H]3O[C@H]6[C@H]5O4)CC(=O)C[C@@H]3[C@@H](OC)[C@@H](C[C@H](O)CN)O[C@H]3C[C@H]3O[C@@H](CC[C@@H]1O2)C[C@@H](C)C3=C | 0.0005 µM (active) | 
Oc1ccc(-c2cnc3ccc(NCc4ccco4)nn23)cc1 | 0.092 µM (active) | 
C=C1C(=O)OC2CC(C)C(CCC(C)O)=CCC12 (stereo not given) | 7.31 µM (active) | 
CCC(C)(NC(=O)C(CCC(N)=O)NC(=O)C1CC(O)CN1C(=O)C(C)(C)NC(=O)C(C)(C)NC(=O)C(CC(C)C)NC(=O)CNC(=O)C(NC(=O)C(C)(C)NC(=O)C(C)(C)NC(=O)C(C)(C)NC(=O)C(Cc1ccccc1)NC(C)=O)C(C)C)C(=O)N1CC(O)CC1C(=O)NC(C)(C)C(=O)NC(CO)Cc1ccccc1 (stereo not given) | 0.616 µM (active) | 
CC(Cc1cccc(C(F)(F)F)c1)NCCOC(=O)c1ccccc1 (stereo not given) | inactive | 
COc1cc([C@H]2O[C@H](c3cc(OC)c4c(c3)OCO4)[C@H](C)[C@H]2C)cc(OC)c1OC | 0.893 µM (active) | 
COC(=O)CC(O)CC(O)/C=C/c1c(C)ccc2c1C(OC(C)=O)CC(C)C2 (stereo not given) | 1.8 µM (active) | 

SMILES | Potency | viability, % of control
COc1cc([C@@H]2Oc3c(OC)cc(CCCO)cc3[C@@H]2CO[C@@H]2O[C@H](CO)[C@@H](O)[C@H](O)[C@H]2O)ccc1O | inactive | 
CCOC(=O)CCN(C(=O)c1ccc2c(c1)nc(CNc1ccc(C(=N)N)cc1)n2C)c1ccccn1 | inactive | 
COc1ccc(CN2C(=O)C(=O)c3cc(S(=O)(=O)N4CCC[C@H]4COc4cccnc4)ccc32)cc1 | inactive | 
CSCC1OC(n2cnc3c(N)ncnc32)C(O)C1O (stereo not given) | inactive | 
CC1C(=O)CC2C3C(O)CC(C(=O)O)C12CC3(C)C (stereo not given) | 20.6 µM (active) | 
COc1cc(/C=C/C(=O)OC[C@H]2O[C@H](O[C@]3(CO)O[C@H](CO)[C@@H](O)[C@@H]3O)[C@H](O)[C@@H](O)[C@@H]2O)cc(OC)c1O | inactive | 
OC/C=C/c1ccc(O[C@@H]2O[C@H](CO)[C@@H](O)[C@H](O)[C@H]2O)cc1 | inactive | 
COC1C=C(C)C(O)(CO)C2(C)CCCC(C)(C)C12 (stereo not given) | inactive | 
O=C1CCCC2=C1C1(CCCC1)N=C(Nc1nc3ccccc3o1)N2 | 3.66 µM (active) | 
COc1cccc(NCCC2(c3ccccc3)CC(C)(C)OC(C)(C)C2)c1 | inactive | 
COc1ccc(C2OCC3C(c4cc(OC)c5c(c4)OCO5)OCC23)cc1OC (stereo not given) | 8.93 µM (active) | 
CO[C@H]1C[C@@H]2CC[C@@H](C)[C@@](O)(O2)C(=O)C(=O)N2CCCC[C@H]2C(=O)O[C@H]([C@H](C)C[C@@H]2CC[C@@H](OP(C)(C)=O)[C@H](OC)C2)CC(=O)[C@H](C)/C=C(\C)[C@@H](O)[C@@H](OC)C(=O)[C@H](C)C[C@H](C)/C=C/C=C/C=C/1C | 3.72 µM (active) | 
CCC[C@@H]1C[C@@H](C(=O)N[C@@H]([C@H]2O[C@H](SC)[C@H](O)[C@@H](O)[C@@H]2O)[C@@H](C)O)N(C)C1 | inactive | 
OC[C@H]1O[C@@H](Oc2cc(O)cc(-c3cc4ccc(O)cc4o3)c2)[C@H](O)[C@@H](O)[C@@H]1O | 4.47 µM (active) | 
C/C=C(\C)C(=O)OC1C(C)C2(O)C(C=C(CO)CC3(O)C(=O)C(C)=CC32)C2C(C)(C)C12OC(=O)C(C)C (stereo not given) | 0.008 µM (active) | 
COC1OC(OC)C(O)(CCC2(C)C(C)CCC3(C)C2CC(O)C(O)C32CO2)C1O (stereo not given) | inactive | 
O=C1NC(=O)c2cc(Nc3ccccc3)c(Nc3ccccc3)cc21 | 9.2 µM (active) | 
OC[C@H]1O[C@@H](O[C@@H]2OC=C[C@H]3[C@H](O)[C@@H]4O[C@]4(CO)[C@@H]23)[C@H](O)[C@@H](O)[C@@H]1O | inactive | 
CC(C)(C)c1ccc(CN2CCN(C(c3ccccc3)c3ccc(Cl)cc3)CC2)cc1 (stereo not given) | 23.1 µM (active) | 
CC1=C2CC(C)(C)CC2C(O)C2=C(C1)C(=O)OC2O (stereo not given) | inactive | 
